This note sets out measurements from the supplement of paper PMC12819154, “High-throughput peptide-centric local stability assay extends protein–ligand identification to membrane proteins, tissues and bacteria” (Nature Structural & Molecular Biology, 2025).
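Further: lysate desalted by size exclusion to strip endogenous ATP, peptide intensities built from DIA-NN precursor signals, and peptides missing any value discarded before comparison.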

Compound in the test: Nc1ncnc2c1ncn2[C@@H]1O[C@H](COP(=O)(O)OP(=O)(O)OP(=O)(O)O)[C@@H](O)[C@H]1O [adenosine 5'-triphosphate]
As to the kind of experiment: log2 fold change of tryptic peptide abundance, ligand vs vehicle (limited proteolysis) (log2 ratio); higher = more trypsin-susceptible (destabilized). Conditions: ligand concentration: 5 mM; sample: E. coli desalted lysate; replicate design: treated before aliquoting. On the procedure:
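HT-PELSA: desalted E. coli K-12 BW25113 lysate (with 12 mM MgCl2) incubated with 5 mM ATP (pH 7) or water for 30 min at 25 C, then a 4 min trypsin pulse at 22 C. Peptides were quantified by DIA-MS (4 replicates). Value is the peptide log2 fold change (treated/control); negative = stabilized. Scale: negative = ligand-stabilized region.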
On to “UniProt P03024 (peptide sequence: HSVSTPSLEASHHATSD, peptide start residue: 327)”, for which the log2 fold change stood at 0.482. For “UniProt P39180 (peptide sequence: NLNGQNGTISLR, peptide start residue: 603)” the value was 0.735; for “UniProt P37747 (peptide sequence: DKDSLASK, peptide start residue: 216)”, -0.827. For the target “UniProt P45541 (peptide sequence: TGMFTCGHQR, peptide start residue: 3)”, the log2 fold change was -1.14. For the target “UniProt P76536 (peptide sequence: ALSGGVGAEELK, peptide start residue: 66)”, the log2 fold change was determined as 0.555. On to “UniProt P14377 (peptide sequence: LVALGHLAAGVAHEIR, peptide start residue: 242)”, for which the log2 fold change was determined as 1.01. In the case of “UniProt P77555 (peptide sequence: VEYYAER, peptide start residue: 49)”, the log2 fold change is -0.74. For “UniProt P28903 (peptide sequence: DGCKVPFK, peptide start residue: 9)” the value was -0.869; for “UniProt P00946 (peptide sequence: FEAKPANQLLTQPVK, peptide start residue: 293)”, -0.633; for “UniProt P00893 (peptide sequence: HSQSYMQSLPDFVR, peptide start residue: 493)”, 0.316. Next, “UniProt P00363 (peptide sequence: VSQAFWHEWR, peptide start residue: 291)”: -0.722; “UniProt P76097 (peptide sequence: FGEIEQR, peptide start residue: 288)”: 0.885.

Regarding “UniProt P27431 (peptide sequence: EMMLELINQPEHFK, peptide start residue: 252)”, the log2 fold change was determined as 0.714.

“UniProt P52598 (peptide sequence: SCVGEAAATMLR, peptide start residue: 151)”: the log2 fold change was -0.421. Regarding “UniProt P33570 (peptide sequence: AGKEEAHGAPLGEEEVALAR, peptide start residue: 254)”, the log2 fold change was -0.289.

With “UniProt P0A6B4 (peptide sequence: QLAIFNTFCEGKPGQR, peptide start residue: 174)”, the log2 fold change worked out at 0.707.

“UniProt P23538 (peptide sequence: QVKIEDVPQEQR, peptide start residue: 278)”: the log2 fold change was -2.56.

With “UniProt P37692 (peptide sequence: AYVLPNSFK, peptide start residue: 84)”, the log2 fold change is -1.08. “UniProt P08401 (peptide sequence: NVQEGGVLASLR, peptide start residue: 457)”: the log2 fold change was found to be 0.651.

For “UniProt P23898 (peptide sequence: SSLDNVYWQK, peptide start residue: 137)”, the log2 fold change turned out to be 0.793. On to “UniProt P76422 (peptide sequence: NTHGTGCTLSAALAALRPR, peptide start residue: 207)”, for which the log2 fold change is -1.45. For “UniProt P37749 (peptide sequence: YMSQDKIK, peptide start residue: 132)” the value was -0.295; for “UniProt P22188 (peptide sequence: LWCVFGCGGDRDK, peptide start residue: 380)”, -1.25. “UniProt P37440 (peptide sequence: LADELCGR, peptide start residue: 45)”: the log2 fold change was -0.817. As for “UniProt P46859 (peptide sequence: GDFDVIESR, peptide start residue: 112)”, the log2 fold change is -0.658. “UniProt P33371 (peptide sequence: ICPELQNASR, peptide start residue: 49)”: the log2 fold change stood at 0.883. In the case of “UniProt P11868 (peptide sequence: AWHEGHER, peptide start residue: 285)”, the log2 fold change is -1.02. Next, “UniProt P32144 (peptide sequence: NILLVADHTK, peptide start residue: 206)”: -0.398; “UniProt P77265 (peptide sequence: QHPEFYLR, peptide start residue: 103)”: -0.556; “UniProt P0DMC5 (peptide sequence: FTDTGCIVLHVR, peptide start residue: 600)”: -1.13. As to “UniProt P46887 (peptide sequence: GKFIPSKDGFSTDQSK, peptide start residue: 60)”, the log2 fold change is 0.606.

On to “UniProt P00350 (peptide sequence: RIDKEGVFHTEWLD, peptide start residue: 455)”, for which the log2 fold change is -0.396. For “UniProt P0AD57 (peptide sequence: QRAEEEADKAIAALQVLPDTPWR, peptide start residue: 286)” the value was 0.56. For “UniProt P0AAC4 (peptide sequence: SDSIVQPR, peptide start residue: 7)”, the log2 fold change is -0.368. For “UniProt P37759 (peptide sequence: EQITYVADRPGHDRR, peptide start residue: 289)” the value was -0.709. Next, “UniProt P37595 (peptide sequence: AQMSLQQELR, peptide start residue: 18)”: 0.693; “UniProt P77552 (peptide sequence: AENTVVTGAGWLK, peptide start residue: 41)”: 0.332.

Regarding “UniProt Q46927 (peptide sequence: QINPECR, peptide start residue: 95)”, the log2 fold change is -2.51.

As for “UniProt P51024 (peptide sequence: QLIEMNR, peptide start residue: 75)”, the log2 fold change is -0.359.
